Shown are actives, neighbours in structure and some others; about 3.7% of the full set was active somewhere.
tim10-1 inh: tim10-1 yeast growth inhibition. S. cerevisiae tim10-1 ts strain growth, BacTiter-Glo, 24 h. inhibition, % at 20 µM. hit rate 2.2% among 330,000;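 active = inhibition of at least 40%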;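 also: mutant grown at 25 °C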
TIM10 inh: growth inhibitors of TIM10 yeast strain; AID 463195; S. cerevisiae TIM10 strain growth, BacTiter-Glo luminescence, 24 h; hit rate 1.4% among 330,000; inhibition, % at 10 µM;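 active = inhibition of 40% or more at the single tested concentration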;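 also: wild-type TIM10 isogenic control strain grown at permissive 25 °C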
tim23-1 inh: inhibits growth of tim23-1 mutant yeast. S. cerevisiae tim23-1 growth, BacTiter-Glo luminescence, 24 h. inhibition, % at 20 µM. hit rate 1.3% among 330,000. AID 463212;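 active = growth inhibition of the mutant yeast at or above 50%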;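 also: temperature-sensitive mutant grown at 25 °C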
PfHsp90 set2: reduces growth (ATP signal) of yeast expressing P. falciparum Hsp90; S. cerevisiae expressing PfHsp90, BacTiter-Glo ATP, 48 h; yeast lacking PDR1 and PDR3 efflux regulators; inhibition, % at 9.4 µM; hit rate 0.32% among 310,000;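 active = every replicate shows inhibition above about 80%, whatever the replicate mean, limit read from the data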
NLRP3 yeast inh: inhibitors of NALP3 inflammasome in yeast. hit rate 0.39% among 330,000. inhibition, % at 10 µM. Yeast reconstituted NLRP3/ASC/caspase-1, beta-gal luminescence, 24 h;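 active = inhibition of 50% or more; inactive = inhibition below 50%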
tim10-1 confirm: tim10-1 yeast growth inhibition, confirmed; S. cerevisiae tim10-1 ts strain growth, BacTiter-Glo, 24 h; inhibition, % at 20 µM; hit rate 56% among 7,400; shares compounds with tim10-1 inh;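 active = inhibition of yeast growth at or above a set limit in either of two repeat tests at 20 µM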;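 also: tim10-1 mutant grown at permissive 25 °C to find synthetic lethal compounds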
A number is an active result.

`Cc1ccc(NC(=S)NCCc2ccc(F)cc2)c(C)c1` gave tim10-1 inh inactive, TIM10 inh inactive, tim23-1 inh inactive, PfHsp90 set2 inactive and NLRP3 yeast inh inactive.
For COc1cc(NC(=O)CCN2CC(C)OC(C)C2)cc(OC)c1 (stereo unspecified) the results were tim10-1 inh inactive, TIM10 inh inactive, tim23-1 inh inactive, PfHsp90 set2 inactive and NLRP3 yeast inh inactive.
For CCCNC(=O)c1ccc2snnc2c1 the results were tim10-1 inh inactive, TIM10 inh inactive, tim23-1 inh inactive, PfHsp90 set2 inactive and NLRP3 yeast inh inactive.
O=C1C(=O)N(CCS(=O)(=O)c2ccccc2)c2ccc(Cl)cc21 was read as tim10-1 inh inactive, TIM10 inh inactive, tim23-1 inh inactive, PfHsp90 set2 inactive and NLRP3 yeast inh inactive.
O=C1[C@@H]2[C@@H]3C[C@@H]([C@H]4ON=C(c5ccc(Cl)cc5Cl)[C@@H]34)[C@@H]2C(=O)N1C1CCCCC1 was read as tim10-1 inh 52, TIM10 inh inactive, tim23-1 inh inactive, PfHsp90 set2 inactive, NLRP3 yeast inh inactive and tim10-1 confirm 34.
CCN(CC)CCN(C(=O)c1ccc2c(c1)OCCO2)c1nc2ccc(C)cc2s1 was read as tim10-1 inh 44.0, TIM10 inh inactive, tim23-1 inh inactive, PfHsp90 set2 inactive, NLRP3 yeast inh inactive and tim10-1 confirm inactive.
Cc1onc(-c2cccc(Cl)c2Cl)c1C(=O)O/N=C(\N)c1ccc([N+](=O)[O-])o1 was read as tim10-1 inh 44, TIM10 inh inactive, tim23-1 inh inactive, PfHsp90 set2 inactive, NLRP3 yeast inh inactive and tim10-1 confirm inactive.
For CCOC(=O)c1ccc(S(=O)(=O)N2CCN(CC(=O)NC(=O)NC3CCCCC3)CC2)cc1 the results were tim10-1 inh 44.0, TIM10 inh inactive, tim23-1 inh inactive, PfHsp90 set2 inactive, NLRP3 yeast inh inactive and tim10-1 confirm inactive.
Screening O=C(C1CCN(C2CC(=O)N(c3cccc(Cl)c3)C2=O)CC1)N1CCCC1 (stereo unspecified) returned tim10-1 inh 55, TIM10 inh inactive, tim23-1 inh inactive, PfHsp90 set2 106, NLRP3 yeast inh inactive and tim10-1 confirm 47.
Screening CCCN(CC(=O)Nc1ccccc1OC)C(=O)Cn1c(=O)oc2ccccc21 returned PfHsp90 set2 inactive.
`O=C(c1ccccc1)c1ccccc1N/C=C/c1nnnn1-c1ccccc1` gave tim10-1 inh inactive, TIM10 inh inactive, tim23-1 inh inactive and NLRP3 yeast inh inactive.
For Cc1ccc(NC2CCCCC2NS(=O)(=O)c2ccccc2)c(C)c1 (stereo unspecified) the results were tim10-1 inh 44, TIM10 inh inactive, tim23-1 inh inactive, PfHsp90 set2 inactive, NLRP3 yeast inh inactive and tim10-1 confirm inactive.
Cc1cccc(Cc2c(C)nc3c(C(=O)N4CCN(Cc5ccc6c(c5)OCO6)CC4)cnn3c2C)c1 was read as tim10-1 inh 42, TIM10 inh inactive, tim23-1 inh inactive, PfHsp90 set2 inactive, NLRP3 yeast inh inactive and tim10-1 confirm inactive.
Screening Cc1cc(C)c(S(=O)(=O)NCc2ccccn2)c(C)c1 returned tim10-1 inh inactive, TIM10 inh inactive, tim23-1 inh inactive, PfHsp90 set2 inactive and NLRP3 yeast inh inactive.
`Cc1cc(O)c(C(C[N+](=O)[O-])c2ccc(Cl)cc2Cl)c(=O)o1` (stereo unspecified) gave tim10-1 inh 42.6, TIM10 inh inactive, tim23-1 inh inactive, NLRP3 yeast inh inactive and tim10-1 confirm inactive.
CN1C(=O)[C@@H]2[C@@H]3C[C@@H]([C@H]4ON=C(c5ccc(Cl)cc5)[C@@H]34)[C@@H]2C1=O was read as tim10-1 inh inactive, TIM10 inh inactive, tim23-1 inh inactive, PfHsp90 set2 inactive and NLRP3 yeast inh inactive.
`CC1(C)CC(=O)/C(=C(\O)c2ccccc2)C(=NCCc2ccccc2)C1` gave tim10-1 inh 45, TIM10 inh inactive, tim23-1 inh inactive, PfHsp90 set2 inactive, NLRP3 yeast inh inactive and tim10-1 confirm inactive.
For Clc1ccc(Cl)c2sc(N3CCCC3)nc12 the results were tim10-1 inh 47, TIM10 inh inactive, tim23-1 inh inactive, PfHsp90 set2 inactive, NLRP3 yeast inh inactive and tim10-1 confirm 37.
Screening COc1cccc(C(=O)N2N=C(c3cccc(OC)c3)CC2(O)C(F)(F)F)c1 (stereo unspecified) returned tim10-1 inh 40, TIM10 inh inactive, tim23-1 inh inactive, PfHsp90 set2 inactive, NLRP3 yeast inh inactive and tim10-1 confirm inactive.
CCCC(=O)Nc1ccc(C(=O)NNC(=O)COc2ccc(Br)c(C)c2)cc1 was read as tim10-1 inh inactive, TIM10 inh inactive, tim23-1 inh inactive, PfHsp90 set2 inactive and NLRP3 yeast inh inactive.
Screening COc1cc2c(cc1NC(=O)COC(=O)[C@@H](NC(=O)c1ccccc1F)C(C)C)oc1ccccc12 returned tim10-1 inh 40.4, TIM10 inh inactive, tim23-1 inh inactive, PfHsp90 set2 inactive, NLRP3 yeast inh inactive and tim10-1 confirm inactive.
Screening Oc1ccc(C=NNc2nc3ccccc3s2)c(O)c1 returned PfHsp90 set2 inactive.
For c1ccc(CN2CCC(N3CCN(Cc4ccc5c(c4)OCO5)CC3)CC2)cc1 the results were tim10-1 inh inactive, TIM10 inh inactive, tim23-1 inh inactive, PfHsp90 set2 inactive and NLRP3 yeast inh inactive.
Screening NC(=O)C1CCN(C(=O)c2ccc(OCC(=O)Nc3cccc(C(F)(F)F)c3)cc2)CC1 returned tim10-1 inh inactive, TIM10 inh inactive, tim23-1 inh inactive and NLRP3 yeast inh inactive.
`O=C(CNC(=O)c1cccs1)OCC(=O)c1ccc2ccccc2c1` gave tim10-1 inh 40, TIM10 inh inactive, tim23-1 inh inactive, PfHsp90 set2 inactive, NLRP3 yeast inh inactive and tim10-1 confirm inactive.
For COc1cc(Cl)cc2c1Sc1ccccc1/C2=C/CCN(C)C the results were tim10-1 inh 42, TIM10 inh inactive, tim23-1 inh inactive, PfHsp90 set2 inactive, NLRP3 yeast inh inactive and tim10-1 confirm inactive.
Screening CC(=O)Nc1ccc2nc(NC(=O)c3cccs3)sc2c1 returned tim10-1 inh inactive, TIM10 inh inactive, tim23-1 inh inactive, PfHsp90 set2 inactive and NLRP3 yeast inh inactive.
CCOC(=O)C1CCN(c2cc3c(cc2NC(=O)c2ccccc2Cl)n(C)c(=O)n3C)CC1 was read as tim10-1 inh 49, TIM10 inh inactive, tim23-1 inh inactive, PfHsp90 set2 inactive, NLRP3 yeast inh inactive and tim10-1 confirm inactive.
